# Measurements taken from PubChem BioAssay.
# Activity calls are given as the source filed them.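 How the source made its calls, unless noted: active means luciferase signal above three times the same-plate solvent-only control wells; inactive means the rest.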
# Tests used:
# [1] = biological target: Mitogen-activated protein kinase 7 (Homo sapiens) (UniProt Q13164); assay: ERK5 transactivation activators in reporter cells, primary screen, cell-based, HTS (AID 1508626); conditions: HeLa Gal4-ERK5 transactivation, 18 h, at 5 µM, stronger effect = higher value;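 further: luciferase driven by Gal4-ERK5 fusion binding five Gal4 sites before minimal TATA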
# Mitogen-activated protein kinase 7 (Homo sapiens), sequence (Q13164 whole entry, looked up, the tested form may be a part): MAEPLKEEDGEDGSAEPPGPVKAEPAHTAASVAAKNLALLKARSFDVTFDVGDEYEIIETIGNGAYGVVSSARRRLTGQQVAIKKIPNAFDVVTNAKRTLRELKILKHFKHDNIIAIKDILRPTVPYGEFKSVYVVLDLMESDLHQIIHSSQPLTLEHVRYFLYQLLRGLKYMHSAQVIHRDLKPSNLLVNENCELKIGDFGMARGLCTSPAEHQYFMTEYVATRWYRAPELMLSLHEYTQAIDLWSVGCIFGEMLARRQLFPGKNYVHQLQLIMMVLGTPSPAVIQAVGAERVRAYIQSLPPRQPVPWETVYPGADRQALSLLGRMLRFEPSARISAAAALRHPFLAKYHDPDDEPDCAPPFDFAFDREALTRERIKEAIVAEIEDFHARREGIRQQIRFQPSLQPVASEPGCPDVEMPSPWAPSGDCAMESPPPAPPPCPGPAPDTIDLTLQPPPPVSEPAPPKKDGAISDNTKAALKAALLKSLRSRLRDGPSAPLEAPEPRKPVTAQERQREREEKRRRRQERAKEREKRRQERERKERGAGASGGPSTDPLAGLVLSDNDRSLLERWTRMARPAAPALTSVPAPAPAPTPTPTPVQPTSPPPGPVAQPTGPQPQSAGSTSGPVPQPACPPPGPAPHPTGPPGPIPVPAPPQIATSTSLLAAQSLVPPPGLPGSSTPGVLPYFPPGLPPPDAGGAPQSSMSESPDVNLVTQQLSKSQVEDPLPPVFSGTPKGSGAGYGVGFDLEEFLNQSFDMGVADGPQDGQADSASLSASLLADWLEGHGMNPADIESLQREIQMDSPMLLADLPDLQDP
# [2] = biological target: NAD(+) hydrolase SARM1 (Homo sapiens) (UniProt Q6SZW1); assay: SARM1 TIR NADase inhibitors, cell lysate, NAD-Glo luminescence (AID 1508614;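 active means compound whose remaining NAD level is above about 45 nM, limit read from the data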); conditions: SAM-TIR HEK293T lysate NADase, at 1 µM, stronger effect = higher value
# NAD(+) hydrolase SARM1 (Homo sapiens), sequence (Q6SZW1 whole entry, looked up): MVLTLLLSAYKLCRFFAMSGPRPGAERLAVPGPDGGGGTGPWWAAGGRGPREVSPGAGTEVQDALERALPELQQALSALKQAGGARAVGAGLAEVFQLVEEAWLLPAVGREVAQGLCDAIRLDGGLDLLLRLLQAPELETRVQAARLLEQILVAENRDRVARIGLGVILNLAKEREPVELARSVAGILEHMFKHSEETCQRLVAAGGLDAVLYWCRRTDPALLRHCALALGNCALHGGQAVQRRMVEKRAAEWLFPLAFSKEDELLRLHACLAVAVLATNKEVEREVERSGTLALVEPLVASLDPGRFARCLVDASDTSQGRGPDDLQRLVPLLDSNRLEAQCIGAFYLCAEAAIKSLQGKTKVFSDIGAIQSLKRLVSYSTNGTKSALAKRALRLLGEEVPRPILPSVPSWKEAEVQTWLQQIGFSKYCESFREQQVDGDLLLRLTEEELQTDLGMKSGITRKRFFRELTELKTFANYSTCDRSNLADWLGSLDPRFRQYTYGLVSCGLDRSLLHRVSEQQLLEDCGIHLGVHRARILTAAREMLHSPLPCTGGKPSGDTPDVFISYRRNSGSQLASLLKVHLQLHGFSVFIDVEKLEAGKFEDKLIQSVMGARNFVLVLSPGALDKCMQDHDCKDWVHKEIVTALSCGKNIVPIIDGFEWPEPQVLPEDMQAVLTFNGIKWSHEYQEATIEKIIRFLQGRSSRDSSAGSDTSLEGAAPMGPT
# [3] = LFS_MB_P medulloblastoma growth inhibition, cell-based, chromothripsis tumors, cisplatin or BGB combos (AID 1671449; in the data active means inhibition above about 80%;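 further: cells exposed for 96 hours; 0% = vehicle DMSO and 100% = killing by high DMSO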); conditions: LFS_MB_P medulloblastoma cells
# [4] = HDN33 neuroblastoma growth inhibition, cell-based, chromothripsis tumors, cisplatin or BGB combos (AID 1671450; in the data active means inhibition above about 80%;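 further: cells exposed to compound for four days; 0% = vehicle DMSO and 100% = cell killing by high DMSO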); conditions: HDN33 neuroblastoma cells, stronger effect = higher value
# [5] = ICB984 medulloblastoma cell growth inhibition, synergistic combos for chromothripsis tumors, cisplatin or BGB combos (AID 1671451; call rule not given here;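 further: cells exposed for 96 hours before readout; 0% = vehicle DMSO and 100% = killing by high DMSO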); conditions: ICB984 medulloblastoma cells, drug combinations, stronger effect = higher value
# [6] = HTB85 osteosarcoma cell growth inhibition, synergistic combos for chromothripsis tumors, BGB or cisplatin IC20 combos (AID 1671453; in the data active means inhibition above about 80%;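 further: cells exposed for 96 hours before readout; 0% = vehicle DMSO and 100% = high DMSO killing control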); conditions: HTB85 osteosarcoma cells, drug combinations, stronger effect = higher value
# [7] = MDA-MB-436 breast carcinoma cell growth inhibition, synergistic combos for chromothripsis tumors, BGB or cisplatin combos (AID 1671458; call rule not given here;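 further: cells exposed for 96 hours; 0% = vehicle DMSO and 100% = killing by high DMSO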); conditions: MDA-MB-436 breast carcinoma growth inhibition, drug combinations, stronger effect = higher value
# [8] = growth inhibition of BT084 medulloblastoma cells, cell-based, ICGC_MB145, cisplatin and BGB IC40 combos (AID 1671461; in the data active means inhibition above about 80%;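 further: cells exposed to drugs for 96 hours; 0% = vehicle DMSO and 100% = high DMSO full killing control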); conditions: drug combinations, stronger effect = higher value
# [9] = growth inhibition of RCMB18 medulloblastoma cells, cell-based, cisplatin and BGB IC40 combos (AID 1671462; in the data active means inhibition above about 80%;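 further: cells exposed to compound for four days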); conditions: stronger effect = higher value
smiles,measurement,setting,value
C[C@H]1C[C@@H]2[C@H]([C@@H](O)C[C@@]3(C)[C@H]2CC[C@]3(O)C(=O)COC(=O)CCC(=O)O)[C@@]2(C)C=CC(=O)C=C12,luciferase signal,[1],72 AU (inactive)
CC(=O)[C@H]1CC[C@H]2[C@@H]3CC=C4C[C@@H](OC(=O)CCC(=O)O)CC[C@]4(C)[C@H]3CC[C@]12C,luciferase signal,[1],52 AU (inactive)
CO/N=C1\C[C@]2(C[C@@H]3C[C@@H](C/C=C(\C)C[C@@H](C)/C=C/C=C4\CO[C@@H]5[C@H](O)C(C)=C[C@@H](C(=O)O3)[C@]45O)O2)O[C@H](/C(C)=C/C(C)C)[C@H]1C,luciferase signal,[1],40 AU (inactive)
CN[C@@H]1[C@H](O[C@H]2[C@H](O[C@H]3[C@H](O)[C@@H](O)[C@H](N=C(N)N)[C@@H](O)[C@@H]3N=C(N)N)O[C@@H](C)[C@]2(O)C=O)O[C@@H](CO)[C@H](O)[C@H]1O,remaining NAD,[2],10 nM (inactive)
same,luciferase signal,[1],80 AU (inactive)
C[C@@H]1O[C@@H]1P(=O)(O)O,remaining NAD,[2],10 nM (inactive)
same,luciferase signal,[1],76 AU (inactive)
CC[C@H]1OC(=O)C[C@@H](O)[C@H](C)[C@@H](O[C@@H]2O[C@H](C)[C@@H](O)[C@H](N(C)C)[C@H]2O)[C@@H](CCN2C[C@H](C)C[C@H](C)C2)C[C@@H](C)C(=O)/C=C/C(C)=C/[C@@H]1CO[C@@H]1O[C@H](C)[C@@H](O)[C@@H](OC)[C@H]1OC,remaining NAD,[2],10 nM (inactive)
same,luciferase signal,[1],36 AU (inactive)
C[C@@H]1C\C=C/C=C/C=C/C=C/[C@H](O[C@@H]2O[C@H](C)[C@@H](O)[C@H](N)[C@@H]2O)C[C@@H]2O[C@](O)(C[C@@H](O)C[C@@H]3O[C@@H]3/C=C\C(=O)O1)C[C@H](O)[C@H]2C(=O)O,remaining NAD,[2],10 nM (inactive)
same,luciferase signal,[1],292 AU (inactive)
C[C@@H]1CC[C@@]2(OC1)O[C@H]1C[C@H]3[C@@H]4CC[C@@H]5C[C@@H](O)CC[C@]5(C)[C@H]4CC[C@]3(C)[C@H]1[C@@H]2C,luciferase signal,[1],20 AU (inactive)
CC(=O)[C@@]12O[C@](C)(c3ccccc3)O[C@@H]1C[C@H]1[C@@H]3CCC4=CC(=O)CC[C@]4(C)[C@H]3CC[C@@]12C,remaining NAD,[2],10 nM (inactive)
same,luciferase signal,[1],76 AU (inactive)
CC1=C2[C@@H]([C@H](C)CC[C@H]2/C=C(\C)C(=O)O)[C@H](O)C1,luciferase signal,[1],24 AU (inactive)
CC(C)CCC[C@@H](C)[C@H]1CC[C@H]2[C@@H]3C=CC4=CC(=O)CC[C@]4(C)[C@H]3CC[C@]12C,luciferase signal,[1],44 AU (inactive)
CC(=O)O[C@H]1CC[C@@]2(C)C(=CC[C@H]3[C@@H]4CC[C@H]([C@H](C)CCCC(C)C)[C@@]4(C)CC[C@@H]32)C1,luciferase signal,[1],56 AU (inactive)
Cn1nnnc1SCC1=C(C(=O)O)N2C(=O)[C@@H](NC(=O)[C@H](OC=O)c3ccccc3)[C@H]2SC1,remaining NAD,[2],10 nM (inactive)
same,luciferase signal,[1],16 AU (inactive)
C=CC1=C(C)C2=CC3=NC(=C(CC(=O)O)C4=NC(=C(C)C4=C(O)O)C=c4[nH]c(c(C)c4CC)=CC1=N2)C(CCC(=O)O)C3C (centres undefined),remaining NAD,[2],10 nM (inactive)
same,inhibition,"[3]; at 0.5 µM, stronger effect = higher value",-22.2% (inactive)
same,inhibition,"[3]; measured here: combination with BGB IC20, at 0.005 µM",-27.4%
same,inhibition,"[3]; measured here: combination with BGB IC40, at 0.005 µM",-20.4%
same,inhibition,"[3]; measured here: combination with BGB IC40, at 0.05 µM",-7.95%
same,inhibition,"[3]; measured here: combination with cisplatin, at 0.5 µM, stronger effect = higher value",-18.8%
same,inhibition,"[3]; measured here: combination with cisplatin, at 5 µM, stronger effect = higher value",-59.6%
same,inhibition,"[4]; BGB combo, at 5 µM",-5.94%
same,inhibition,[4]; at 0.5 µM,-6.06% (inactive)
same,inhibition,"[4]; cisplatin combo, at 5 µM",3.3%
same,inhibition,"[4]; measured here: with BGB IC20 combination, at 0.5 µM",-2.85%
same,inhibition,"[4]; measured here: with cisplatin IC20 combination, at 0.5 µM",8.33%
same,inhibition,"[4]; single agent, at 5 µM",10.4%
same,inhibition,"[5]; BGB IC20 combo, at 0.005 µM",-23.1%
same,inhibition,"[5]; BGB IC40 combo, at 0.005 µM",-25.1%
same,inhibition,"[5]; BGB IC40 combo, at 0.05 µM",-20%
same,inhibition,[5]; at 0.5 µM,-26.5% (inactive)
same,inhibition,"[5]; cisplatin combo, at 0.05 µM",-20%
same,inhibition,"[5]; cisplatin combo, at 0.5 µM",-42.5%
same,inhibition,"[5]; cisplatin combo, at 5 µM",-25.5%
same,inhibition,"[5]; measured here: 5 uM single agent, at 5 µM",5.39%
same,inhibition,[6]; at 0.5 µM,-16.7% (inactive)
same,inhibition,"[6]; measured here: with BGB IC20, at 0.5 µM",-29.2%
same,inhibition,"[6]; measured here: with BGB IC20, at 5 µM",-11.5%
same,inhibition,"[6]; measured here: with cisplatin IC20, at 0.5 µM",-27.9%
same,inhibition,"[6]; measured here: with cisplatin IC20, at 5 µM",-1.9%
same,inhibition,"[6]; single agent, at 5 µM",1.12%
same,inhibition,[7]; at 0.5 µM,-19% (inactive)
same,inhibition,"[7]; measured here: BGB combination, at 0.5 µM",-19.5%
same,inhibition,"[7]; measured here: BGB combination, at 5 µM",-14.7%
same,inhibition,"[7]; measured here: cisplatin combination, at 0.5 µM",-36.2%
same,inhibition,"[7]; measured here: cisplatin combination, at 5 µM",-11.5%
same,inhibition,[8]; at 0.5 µM,-4.34% (inactive)
same,inhibition,"[8]; cisplatin combination, at 0.5 µM",3.74%
same,inhibition,"[8]; cisplatin combination, at 5 µM",-40.8%
same,inhibition,"[8]; measured here: BGB IC40 combination 0.05 uM, at 0.05 µM",-3.49%
same,inhibition,"[8]; single agent, at 5 µM",-10.5%
same,inhibition,[9]; at 0.5 µM,-15.6% (inactive)
same,inhibition,"[9]; cisplatin combo, at 5 µM",30.7%
same,inhibition,"[9]; measured here: BGB IC40 combination, at 0.05 µM",-38.7%
same,inhibition,"[9]; measured here: combination with cisplatin, at 0.5 µM",-5.59%
same,inhibition,"[9]; single agent, at 5 µM",-26.5%
C[C@]12C=CC(=O)C=C1CC[C@@H]1[C@@H]2[C@@H](O)C[C@@]2(C)[C@H]1CC[C@]2(O)C(=O)COP(=O)(O)O,remaining NAD,[2],10 nM (inactive)
same,luciferase signal,[1],96 AU (inactive)
C/C1=C\CC(C)(C)/C=C/CC2(C)OC2CC1 (centres undefined),luciferase signal,[1],64 AU (inactive)
CO/N=C(/C(=O)N[C@@H]1C(=O)N2C(C(=O)OC(C)OC(C)=O)=C(COC(N)=O)CS[C@H]12)c1ccco1 (some centres undefined),luciferase signal,[1],120 AU (inactive)
CNS(=O)(=O)c1ccc(NC(=O)c2ccccc2C(=O)O)cc1,luciferase signal,[1],28 AU (inactive)
C[C@]12CC[C@@H]3c4ccc(OC(=O)c5ccccc5)cc4CC[C@H]3[C@@H]1CC[C@@H]2O,remaining NAD,[2],10 nM (inactive)
same,luciferase signal,[1],56 AU (inactive)
C=CCCCCCCCCCCCC(O)CC(O)COC(C)=O (centres undefined),luciferase signal,[1],48 AU (inactive)
CN[C@@H]1[C@@H](O)[C@@H](O[C@@H]2[C@@H](O)[C@H](O[C@H]3OC(CN)=CC[C@H]3N)[C@@H](N)C[C@H]2N)OC[C@]1(C)O,remaining NAD,[2],10 nM (inactive)
same,luciferase signal,[1],48 AU (inactive)
CCN[C@@H]1C[C@H](N)[C@@H](O[C@H]2OC(CN)=CC[C@H]2N)[C@H](O)[C@H]1O[C@H]1OC[C@](C)(O)[C@H](NC)[C@H]1O,remaining NAD,[2],10 nM (inactive)
same,luciferase signal,[1],56 AU (inactive)
COC(=O)/C=C/C(C)=C\C=C\C(C)=C\C=C\C=C(C)\C=C\C=C(C)\C=C\C(=O)O,luciferase signal,[1],64 AU (inactive)
CC[C@H](CC[C@@H](C)[C@H]1CC[C@H]2[C@@H]3CC[C@H]4C[C@@H](O)CC[C@]4(C)[C@H]3CC[C@]12C)C(C)C,luciferase signal,[1],12 AU (inactive)
C[C@H]1[C@@H](O)O[C@@H]2O[C@@]3(C)CC[C@H]4[C@H](C)CC[C@@H]1[C@@]24OO3,luciferase signal,[1],52 AU (inactive)
CO[C@@H]1[C@@H](O[C@@H]2O[C@H](C)[C@@H](O[C@H]3C[C@@](C)(O)[C@@H](O)[C@H](C)O3)[C@H](N(C)C)[C@H]2O)[C@@H](CC=O)C[C@@H](C)[C@@H](O[C@H]2CC[C@H](N(C)C)[C@@H](C)O2)/C=C/C=C/C[C@@H](C)OC(=O)C[C@H]1O,remaining NAD,[2],10 nM (inactive)
same,luciferase signal,[1],216 AU (inactive)
OC[C@H]1O[C@H]([S-])[C@H](O)[C@@H](O)[C@@H]1O.[Au+],luciferase signal,[1],68 AU (inactive)
C=C1C(=O)C23C(O)C1CCC2C12COC3(O)C(O)C1C(C)(C)CCC2O (centres undefined),luciferase signal,[1],108 AU (inactive)
CC(=O)OCC(=O)[C@@]1(O)CCC2C3CC[C@@H]4C[C@H](O)CC[C@]4(C)C3C(=O)C[C@@]21C (some centres undefined),luciferase signal,[1],112 AU (inactive)
COc1ccc(-c2cc(=O)c3c(O)c(OC)c(OC)c(OC)c3o2)cc1,luciferase signal,[1],120 AU (inactive)
CC(=O)OCC(=O)[C@@]1(O)[C@@H](C)C[C@H]2[C@@H]3CCC4=CC(=O)C=C[C@]4(C)[C@@]3(F)[C@@H](O)C[C@@]21C,remaining NAD,[2],10 nM (inactive)
same,luciferase signal,[1],132 AU (inactive)
C/C=C(/C)C(=O)O[C@H]1[C@H](OC(C)=O)[C@]2(CO)[C@H](O)C[C@]3(C)C(=CC[C@@H]4[C@@]5(C)CC[C@H](O[C@@H]6O[C@H](C(=O)O)[C@@H](O[C@@H]7O[C@H](CO)[C@@H](O)[C@H](O)[C@H]7O)[C@H](O)[C@H]6O[C@@H]6O[C@H](CO)[C@@H](O)[C@H](O)[C@H]6O)[C@](C)(CO)[C@@H]5CC[C@]43C)[C@@H]2CC1(C)C,luciferase signal,[1],276 AU (inactive)
CC1(C)S[C@@H]2[C@H](NC(=O)[C@H](C(=O)O)c3ccsc3)C(=O)N2[C@H]1C(=O)O,remaining NAD,[2],10 nM (inactive)
same,luciferase signal,[1],44 AU (inactive)
CC1=C2[C@H](/C=C(\C)C(=O)O)CC[C@@H](C)[C@H]2CC1,luciferase signal,[1],68 AU (inactive)
NC(=O)CCCCC(S)CCS (centres undefined),luciferase signal,[1],32 AU (inactive)
